Common to all, as to test: log2 fold change, soluble protein after heating vs DMSO (PISA); higher = thermal stabilisation; K562 cells, 10 uM, 30 min; active = over 0.2 and 3.5 SD of the protein, either way, in both replicates (recomputed)
Compound in experiment [1]: CS(=O)(=O)c1ccc(-c2cnc(N)c(C(=O)Nc3ccccc3)n2)cc1
The gist of the method:
(§1)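 Values are thermal stability changes relative to control samples and are taken from duplicates. They are stated as log2 fold changes. Before quantification by TMTpro 16plex LC-MS/MS with equalised channel sums, K562 cells at 2×10^6 cells/mL were treated with 10 μM compound for 30 min, heated in aliquots for 3 min across 48°C-58°C, pooled, extracted in PBS with 0.5% NP-40 at 4°C, and centrifuged at 21,000xg for 90 min to give the soluble supernatant.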

Compound in a further experiment: C[C@@H](Oc1cc(-c2cnn(C3CCNCC3)c2)cnc1N)c1c(Cl)ccc(F)c1Cl [crizotinib]
The gist of the method:
as §1

Compound in experiment [2]: C[C@@H]1COCCN1C2=NC(=NC(=C2)C3(CC3)S(=O)(=O)C)C4=C5C=CNC5=CC=C4
The gist of the method: as §1

Compound in experiment [3]: C[C@H](C1=CC=C(C=C1)C(=O)NC2=C3C=CNC3=NC=C2)N
The method, boiled down:
as §1

Compound in a further experiment: C[C@H](Nc1ncnc2nc[nH]c12)c1cc2cccc(Cl)c2c(=O)n1-c1ccccc1 [duvelisib]
The method, boiled down:
as §1

Compound in a further experiment: Cc1cc(Nc2cc(CN3CCOCC3)c3nc(C)c(Cc4ccc(Cl)cc4F)n3n2)n[nH]1 [gandotinib]
The gist of the method:
as §1

Compound in another experiment: Cc1cc(Nc2cc(N3CCN(C)CC3)nc(Sc3ccc(NC(=O)C4CC4)cc3)n2)n[nH]1 [tozasertib]
The method, boiled down:
as §1

Compound in experiment [4]: Cc1cc(SCc2sc(-c3ccc(C(F)(F)F)cc3)nc2C)ccc1OCC(=O)O
The method, boiled down: as §1

Compound in a further experiment: Cc1ccc(-n2nc(C(C)(C)C)cc2NC(=O)Nc2ccc(OCCN3CCOCC3)c3ccccc23)cc1 [doramapimod]
The gist of the method: as §1

Compound in a further experiment: Cc1ccc(C(=O)N(CCCN)[C@@H](c2nc3cc(Cl)ccc3c(=O)n2Cc2ccccc2)C(C)C)cc1 [ispinesib]
The method, boiled down: as §1

About 7,900 targets were measured; listed, in parts, are those with a hit and a random draw of the rest. About 0.6% of all pairs of compound and target were hits. Values without a mark were called inactive.

Sequence of UniProt P07948 (P07948 whole entry, looked up): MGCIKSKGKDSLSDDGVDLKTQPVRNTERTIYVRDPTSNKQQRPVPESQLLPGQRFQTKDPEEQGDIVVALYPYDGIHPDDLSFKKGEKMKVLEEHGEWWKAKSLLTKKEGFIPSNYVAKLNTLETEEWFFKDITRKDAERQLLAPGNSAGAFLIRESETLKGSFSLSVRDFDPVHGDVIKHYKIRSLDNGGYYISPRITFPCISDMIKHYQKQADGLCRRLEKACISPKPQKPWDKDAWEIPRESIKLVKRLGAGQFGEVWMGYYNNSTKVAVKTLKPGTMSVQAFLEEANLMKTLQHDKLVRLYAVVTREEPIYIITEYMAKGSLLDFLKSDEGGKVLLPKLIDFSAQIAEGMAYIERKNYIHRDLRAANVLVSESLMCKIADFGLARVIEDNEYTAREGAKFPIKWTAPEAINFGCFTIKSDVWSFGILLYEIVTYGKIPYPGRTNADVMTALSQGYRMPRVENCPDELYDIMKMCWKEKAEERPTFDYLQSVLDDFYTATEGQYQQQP
Sequence of UniProt Q8IW41 (Q8IW41 whole entry, looked up): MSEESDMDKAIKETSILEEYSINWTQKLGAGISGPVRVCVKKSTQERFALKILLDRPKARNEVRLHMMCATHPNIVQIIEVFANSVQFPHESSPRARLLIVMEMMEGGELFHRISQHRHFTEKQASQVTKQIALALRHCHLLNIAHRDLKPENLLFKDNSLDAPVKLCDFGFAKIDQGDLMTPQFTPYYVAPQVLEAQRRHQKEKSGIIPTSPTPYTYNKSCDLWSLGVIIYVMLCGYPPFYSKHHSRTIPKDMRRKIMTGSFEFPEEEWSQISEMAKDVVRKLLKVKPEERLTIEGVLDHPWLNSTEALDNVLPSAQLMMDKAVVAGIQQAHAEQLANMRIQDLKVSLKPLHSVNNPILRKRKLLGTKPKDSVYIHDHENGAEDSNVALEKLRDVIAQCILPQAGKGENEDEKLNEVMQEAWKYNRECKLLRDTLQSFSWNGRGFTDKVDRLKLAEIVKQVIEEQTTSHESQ
Sequence of UniProt Q14681 (Q14681 whole entry, looked up): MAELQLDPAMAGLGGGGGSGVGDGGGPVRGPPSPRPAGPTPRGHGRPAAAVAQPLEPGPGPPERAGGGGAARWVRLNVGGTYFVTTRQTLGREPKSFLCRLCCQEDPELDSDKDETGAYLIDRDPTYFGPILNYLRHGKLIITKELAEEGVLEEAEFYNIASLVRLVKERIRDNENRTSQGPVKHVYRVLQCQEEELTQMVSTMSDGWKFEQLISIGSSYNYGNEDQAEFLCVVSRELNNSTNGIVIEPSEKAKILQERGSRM
Sequence of UniProt Q14680 (Q14680 whole entry, looked up): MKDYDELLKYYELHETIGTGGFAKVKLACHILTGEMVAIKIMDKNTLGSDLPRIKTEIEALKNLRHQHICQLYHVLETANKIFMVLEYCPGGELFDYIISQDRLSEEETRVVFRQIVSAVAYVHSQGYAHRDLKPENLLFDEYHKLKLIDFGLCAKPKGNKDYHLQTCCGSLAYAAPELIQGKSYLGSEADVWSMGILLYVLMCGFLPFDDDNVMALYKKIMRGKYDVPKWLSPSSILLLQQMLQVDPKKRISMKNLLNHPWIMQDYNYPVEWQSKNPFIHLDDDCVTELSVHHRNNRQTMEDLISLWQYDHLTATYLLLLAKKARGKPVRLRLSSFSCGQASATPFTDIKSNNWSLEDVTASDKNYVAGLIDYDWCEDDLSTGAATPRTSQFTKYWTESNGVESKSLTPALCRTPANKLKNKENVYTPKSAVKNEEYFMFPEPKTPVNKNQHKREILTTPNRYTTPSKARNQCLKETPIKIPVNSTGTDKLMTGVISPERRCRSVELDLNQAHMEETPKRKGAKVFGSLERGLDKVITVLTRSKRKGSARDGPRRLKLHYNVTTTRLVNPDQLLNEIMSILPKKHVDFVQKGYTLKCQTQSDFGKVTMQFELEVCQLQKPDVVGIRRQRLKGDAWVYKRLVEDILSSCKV
Sequence of UniProt Q13418 (Q13418 whole entry, looked up): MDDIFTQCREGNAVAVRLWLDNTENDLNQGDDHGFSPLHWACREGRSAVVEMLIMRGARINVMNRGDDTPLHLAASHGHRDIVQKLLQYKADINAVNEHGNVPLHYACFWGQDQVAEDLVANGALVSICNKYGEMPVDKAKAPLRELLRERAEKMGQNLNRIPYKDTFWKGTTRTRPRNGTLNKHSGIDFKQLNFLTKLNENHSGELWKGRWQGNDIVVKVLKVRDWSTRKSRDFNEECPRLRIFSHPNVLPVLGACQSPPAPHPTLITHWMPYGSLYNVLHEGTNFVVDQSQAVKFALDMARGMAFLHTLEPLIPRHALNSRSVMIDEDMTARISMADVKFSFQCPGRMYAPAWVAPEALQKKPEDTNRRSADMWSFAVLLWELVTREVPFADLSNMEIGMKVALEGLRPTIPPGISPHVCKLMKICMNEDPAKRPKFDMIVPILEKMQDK
Sequence of UniProt Q07666 (Q07666 whole entry, looked up): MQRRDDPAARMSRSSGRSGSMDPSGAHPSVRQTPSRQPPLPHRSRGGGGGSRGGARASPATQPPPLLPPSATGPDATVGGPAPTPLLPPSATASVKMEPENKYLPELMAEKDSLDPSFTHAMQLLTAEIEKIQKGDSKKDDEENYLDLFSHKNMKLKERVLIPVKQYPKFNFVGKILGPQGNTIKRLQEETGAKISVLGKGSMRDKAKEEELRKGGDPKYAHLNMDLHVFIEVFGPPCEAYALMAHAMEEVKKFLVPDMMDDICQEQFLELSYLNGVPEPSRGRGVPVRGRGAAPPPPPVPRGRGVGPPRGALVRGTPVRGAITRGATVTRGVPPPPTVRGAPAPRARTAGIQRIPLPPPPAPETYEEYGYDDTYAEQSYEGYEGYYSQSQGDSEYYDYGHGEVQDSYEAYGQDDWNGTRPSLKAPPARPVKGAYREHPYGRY
Sequence of UniProt P23368 (P23368 whole entry, looked up): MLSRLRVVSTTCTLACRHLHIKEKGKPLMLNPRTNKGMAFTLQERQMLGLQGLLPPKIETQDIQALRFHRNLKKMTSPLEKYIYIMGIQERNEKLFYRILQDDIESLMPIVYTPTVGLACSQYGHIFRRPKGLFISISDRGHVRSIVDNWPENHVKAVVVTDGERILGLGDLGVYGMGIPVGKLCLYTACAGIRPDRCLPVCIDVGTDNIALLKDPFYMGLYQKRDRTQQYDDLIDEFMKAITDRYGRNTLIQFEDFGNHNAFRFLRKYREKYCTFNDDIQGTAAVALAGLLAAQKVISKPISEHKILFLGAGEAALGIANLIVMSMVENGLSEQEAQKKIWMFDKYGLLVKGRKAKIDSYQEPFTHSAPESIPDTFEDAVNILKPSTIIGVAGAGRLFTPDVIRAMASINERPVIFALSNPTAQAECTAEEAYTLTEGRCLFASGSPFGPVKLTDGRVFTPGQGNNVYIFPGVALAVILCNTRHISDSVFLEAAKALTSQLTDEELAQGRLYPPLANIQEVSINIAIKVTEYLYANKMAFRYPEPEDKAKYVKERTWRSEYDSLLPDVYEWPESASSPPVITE
Sequence of UniProt Q96PC5 (Q96PC5 whole entry, looked up): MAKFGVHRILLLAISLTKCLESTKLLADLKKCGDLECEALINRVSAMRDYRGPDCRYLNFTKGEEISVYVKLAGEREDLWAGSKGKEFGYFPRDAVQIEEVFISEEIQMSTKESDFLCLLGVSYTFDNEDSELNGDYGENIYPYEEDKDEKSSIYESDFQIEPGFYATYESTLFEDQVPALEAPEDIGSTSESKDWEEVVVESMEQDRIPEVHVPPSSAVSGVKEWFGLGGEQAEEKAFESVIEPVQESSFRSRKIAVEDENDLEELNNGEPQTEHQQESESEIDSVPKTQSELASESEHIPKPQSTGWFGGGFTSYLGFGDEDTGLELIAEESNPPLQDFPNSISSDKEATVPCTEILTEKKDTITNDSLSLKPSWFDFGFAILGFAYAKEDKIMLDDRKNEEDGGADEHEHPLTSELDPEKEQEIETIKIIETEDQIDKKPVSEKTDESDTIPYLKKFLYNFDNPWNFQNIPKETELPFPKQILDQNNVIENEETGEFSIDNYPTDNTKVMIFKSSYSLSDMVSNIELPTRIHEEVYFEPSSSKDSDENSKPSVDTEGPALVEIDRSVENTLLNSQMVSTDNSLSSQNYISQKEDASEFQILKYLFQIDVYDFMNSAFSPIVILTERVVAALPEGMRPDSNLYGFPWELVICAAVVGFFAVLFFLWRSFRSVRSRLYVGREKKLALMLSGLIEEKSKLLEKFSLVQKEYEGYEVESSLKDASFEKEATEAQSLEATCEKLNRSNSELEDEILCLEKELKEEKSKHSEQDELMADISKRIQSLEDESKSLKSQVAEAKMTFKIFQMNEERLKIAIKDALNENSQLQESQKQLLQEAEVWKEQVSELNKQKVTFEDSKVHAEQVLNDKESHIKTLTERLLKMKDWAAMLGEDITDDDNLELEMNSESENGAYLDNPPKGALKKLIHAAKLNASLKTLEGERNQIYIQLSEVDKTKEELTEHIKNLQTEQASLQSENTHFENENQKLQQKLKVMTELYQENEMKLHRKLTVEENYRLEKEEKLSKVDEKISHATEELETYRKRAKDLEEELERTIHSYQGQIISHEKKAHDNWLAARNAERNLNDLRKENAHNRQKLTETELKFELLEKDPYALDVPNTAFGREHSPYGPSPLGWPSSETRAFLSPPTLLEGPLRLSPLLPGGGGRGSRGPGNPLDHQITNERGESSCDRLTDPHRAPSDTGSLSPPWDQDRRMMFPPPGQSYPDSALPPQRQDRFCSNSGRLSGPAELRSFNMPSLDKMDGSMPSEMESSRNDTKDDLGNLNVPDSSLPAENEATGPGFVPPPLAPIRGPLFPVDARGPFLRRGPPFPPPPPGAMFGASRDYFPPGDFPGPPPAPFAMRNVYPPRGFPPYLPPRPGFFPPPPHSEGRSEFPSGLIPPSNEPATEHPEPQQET

As to IGFBP2 (UniProt P18065), the log2 fold change in experiment [1] is -0.205; with crizotinib, -0.297; in [2], -0.051; in experiment [3], -0.189; with duvelisib it was 0.173; with gandotinib, -0.475. In addition, the log2 fold change in the experiment with tozasertib is -0.083; in [4], 0.026; with doramapimod it was -0.305; with ispinesib, -0.482.
Regarding MELK (UniProt Q14680), the log2 fold change is 0.109 in [1]; -0.128 with crizotinib; -0.099 in [2]; 0.054 in [3]; -0.063 in the experiment with duvelisib; -0.046 with gandotinib. Further, the log2 fold change in the experiment with tozasertib is -0.087; in [4], -0.047; in the experiment with doramapimod, -0.011.
In the case of MAPK8 isoform 3 (UniProt P45983), the log2 fold change in experiment [1] was 0.003; in the experiment with crizotinib it was -0.08; in [2], 0.092; in experiment [3] it was -0.096; with duvelisib it was 0.018; in the experiment with gandotinib, 0.254. For the same target, the log2 fold change was -0.127 with tozasertib, 0.096 in experiment [4], -0.019 in the experiment with doramapimod and -0.008 with ispinesib.
On to LYN (UniProt P07948), for which the log2 fold change in [1] is -0.023; with crizotinib it was -0.142; in experiment [2], -0.101; in experiment [3], -0.01; with duvelisib, 0.118; with gandotinib it was -0.015. Further, the log2 fold change with tozasertib was -0.085; in experiment [4], 0.132; with doramapimod, 0.065; with ispinesib, -0.094.
As to KHDRBS1 (UniProt Q07666), the log2 fold change in [1] was -0.091; with crizotinib it was -0.02; in [2], -0.06; in [3], -0.019; with duvelisib it was -0.017; with gandotinib, 0.07. For the same target, the log2 fold change with tozasertib is -0.015; in [4], 0.038; in the experiment with doramapimod, -0.027; with ispinesib it was 0.011.
As for MAPKAPK5 (UniProt Q8IW41), the log2 fold change in [1] was 0.012; with crizotinib, -0.046; in experiment [2], 0.027; in [3] it was 0.069; with duvelisib it was 0.056; in the experiment with gandotinib, 0.297. The log2 fold change in the experiment with tozasertib was -0.042; in [4] it was -0.013; in the experiment with doramapimod, 0.141; with ispinesib, -0.017.
With MFSD11 (UniProt O43934), the log2 fold change was -0.098 in experiment [1]; -0.683 (active) with crizotinib; -0.223 in experiment [2]; 0.074 in experiment [3]; 0.03 with duvelisib; 0.036 in the experiment with gandotinib. Besides, the log2 fold change with tozasertib is -0.109; in [4] it was -0.063; with doramapimod it was 0.008.
Turning to ILK (UniProt Q13418), the log2 fold change was 0.054 in [1]; 0.038 with crizotinib; -0.001 in [2]; 0.046 in experiment [3]; 0.081 in the experiment with duvelisib; -0.039 in the experiment with gandotinib. Moreover, the log2 fold change with tozasertib was -0.105; in experiment [4], -0.046; with doramapimod it was -0.023; with ispinesib, -0.153.
Turning to MAPK9 (UniProt P45984), the log2 fold change in experiment [1] was 0.006; with crizotinib it was -0.042; in experiment [2], 0.054; in experiment [3] it was -0.068; with duvelisib, 0.023; in the experiment with gandotinib, -0.018. Further, the log2 fold change with tozasertib was -0.013; in experiment [4] it was -0.041; in the experiment with doramapimod, 0.145; with ispinesib, 0.01.
On to LIMD1 (UniProt Q9UGP4), for which the log2 fold change was -0.03 in experiment [1]; 0.005 with crizotinib; -0.007 in experiment [2]; -0.071 in [3]; -0.032 with duvelisib; 0.011 in the experiment with gandotinib. The log2 fold change with tozasertib is 0.039; in [4], 0.042; in the experiment with doramapimod, -0.01; in the experiment with ispinesib, 0.008.
Turning to IMMT isoform 2 (UniProt Q16891), the log2 fold change in experiment [1] is -0.042; with crizotinib it was -0.152; in [2] it was 0.046; in experiment [3], -0.115; in the experiment with duvelisib, -0.003; in the experiment with gandotinib it was -0.075. Moreover, the log2 fold change is -0.019 in the experiment with tozasertib, -0.087 in experiment [4], -0.034 with doramapimod and -0.031 in the experiment with ispinesib.
On to ME2 (UniProt P23368), for which the log2 fold change in [1] was -0.027; with crizotinib, 0.282 (active); in [2] it was -0.048; in [3], 0.009; with duvelisib, 0.043; in the experiment with gandotinib it was -0.016. Moreover, the log2 fold change with tozasertib was -0.001; in experiment [4] it was -0.002; with doramapimod, -0.016; with ispinesib, 0.334 (active).
For the target KCTD10 (UniProt Q9H3F6), the log2 fold change in experiment [1] is -0.035; with crizotinib, 0.097; in [2], -0.027; in experiment [3] it was -0.13; in the experiment with duvelisib, 0.05; with gandotinib it was 0.042. Further, the log2 fold change with tozasertib is 0.035; in [4], -0.01; with doramapimod it was -0.042; with ispinesib, 0.108.
Take MIA2 (UniProt Q96PC5): the log2 fold change in [1] was 0.001; with crizotinib it was 0.015; in experiment [2], 0.006; in [3], -0.059; with duvelisib, -0.077; in the experiment with gandotinib it was -0.034. The log2 fold change is 0.09 with tozasertib, 0.044 in experiment [4], -0.01 with doramapimod and 0.011 in the experiment with ispinesib.
KCTD2 (UniProt Q14681): the log2 fold change in [1] was 0.178; in the experiment with crizotinib, 0.02; in [2], -0.047; in [3], 0.511; with duvelisib it was 0.211; with gandotinib it was 0.355. The log2 fold change in the experiment with tozasertib is -0.116; in [4] it was -0.281; with doramapimod, 0.089; with ispinesib it was 0.026.

(Values after the supplement of paper PMC10849652.)
